Inconclusive results are not listed. The source made the active and inactive calls. Rule for the calls: active = hit-call score of the fitted dose curve at least 0.9, where 1 is the maximum; inconclusive = response in the unintended direction; inactive = score below 0.9.
Molecular target: human Protein Tyrosine Phosphatase Non-receptor Type 6 (PTPN6), PTPN6 (gene 5777) (UniProt P29350)
Test: NVS_ENZ_hPTPN6: NovaScreen (NVS) Enzymatic Assay for human Protein Tyrosine Phosphatase Non-receptor Type 6 (PTPN6) (AID 2283210)
Method: NVS_ENZ_hPTPN6 is a biochemical, single-readout assay that uses extracted gene-proteins from SF9 in a cell-free assay. Measurements were taken 1.33 hours after chemical dosing in a 384-well plate.NVS_ENZ_hPTPN6 is one of one assay component(s) measured or calculated from the NVS_ENZ_hPTPN6 assay. It is designed to make measurements of enzyme activity, a form of enzyme reporter, as detected with fluorescence intensity signals by Fluorescence and electrophoretic mobility shift technology.Data from the assay component NVS_ENZ_hPTPN6 was analyzed into 1 assay endpoint. This assay endpoint, NVS_ENZ_hPTPN6, was analyzed in the positive analysis fitting direction relative to DMSO as the negative control and baseline of activity. Using a type of enzyme reporter, loss-of-signal activity can be used to understand changes in the enzymatic activity as they relate to the gene PTPN6. Furthermore, this assay endpoint can be referred to as a primary readout, because this assay has produced multiple assay endpoints where this one serves a enzymatic activity function. To generalize the intended target to other relatable targets, this assay endpoint is annotated to the phosphatase intended target family, where the subfamily is non-receptor tyrosine phosphatase.
Binding assays used specific radioligands (tritiated, iodinated) with non-radioactive competitive displacement ligands in agonist or antagonist protocols (as indicated) and various reference compounds and inhibitors to titrate specific binding to receptors and transporters. Most enzyme assays (CYPs, kinases, phosphatases, proteases, HDACs) used recombinant protein and specific substrates (fluorescence mostly, some colorimetric and radioactive) and inhibitors, followed by a biochemical separation of substrate and product. All assays for the biochemical HTS were initially run in duplicate at a single concentration (10 uM for CYP450 assays and 25 uM for all others). […] Each assay was run with positive and negative controls, and concurrent controls on every plate. The follow-up (secondary) screen tested active chemical-pairs in concentration series, as well as a few additional assays not tested in the primary screen, some selected negative inactives, and several cases re-run in the concentration series for confirmatory purposes.

SMILES	outcome
CC(C)CCCCCCCOC(=O)CCCCC(=O)OCCCCCCCC(C)C	inactive
O=C1OC(=O)C2C3C=CC(C3)C12 (stereo not drawn)	inactive
O=c1n(CC2CO2)c(=O)n(CC2CO2)c(=O)n1CC1CO1 (stereo not drawn)	inactive
NC(=O)NO	inactive
CN(C)c1ccc(Cc2ccc(N(C)C)cc2)cc1	inactive
O=C1CCCCCN1	inactive

Molecular target: human Protein Tyrosine Phosphatase Receptor Type B (PTPRB), PTPRB (gene 5787) (UniProt P23467)
Test: NVS_ENZ_hPTPRB: NovaScreen (NVS) Enzymatic Assay for human Protein Tyrosine Phosphatase Receptor Type B (PTPRB) (AID 2283211)
How it was run: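 Recombinant human PTPRB with a fluorescent substrate, product separated by electrophoretic mobility shift; read 1 h after dosing. Primary screen in duplicate at 25 uM; actives then retested in concentration series; loss of signal versus DMSO.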

human Protein Tyrosine Phosphatase Receptor Type B (PTPRB), PTPRB (gene 5787), sequence (P23467 whole entry, looked up): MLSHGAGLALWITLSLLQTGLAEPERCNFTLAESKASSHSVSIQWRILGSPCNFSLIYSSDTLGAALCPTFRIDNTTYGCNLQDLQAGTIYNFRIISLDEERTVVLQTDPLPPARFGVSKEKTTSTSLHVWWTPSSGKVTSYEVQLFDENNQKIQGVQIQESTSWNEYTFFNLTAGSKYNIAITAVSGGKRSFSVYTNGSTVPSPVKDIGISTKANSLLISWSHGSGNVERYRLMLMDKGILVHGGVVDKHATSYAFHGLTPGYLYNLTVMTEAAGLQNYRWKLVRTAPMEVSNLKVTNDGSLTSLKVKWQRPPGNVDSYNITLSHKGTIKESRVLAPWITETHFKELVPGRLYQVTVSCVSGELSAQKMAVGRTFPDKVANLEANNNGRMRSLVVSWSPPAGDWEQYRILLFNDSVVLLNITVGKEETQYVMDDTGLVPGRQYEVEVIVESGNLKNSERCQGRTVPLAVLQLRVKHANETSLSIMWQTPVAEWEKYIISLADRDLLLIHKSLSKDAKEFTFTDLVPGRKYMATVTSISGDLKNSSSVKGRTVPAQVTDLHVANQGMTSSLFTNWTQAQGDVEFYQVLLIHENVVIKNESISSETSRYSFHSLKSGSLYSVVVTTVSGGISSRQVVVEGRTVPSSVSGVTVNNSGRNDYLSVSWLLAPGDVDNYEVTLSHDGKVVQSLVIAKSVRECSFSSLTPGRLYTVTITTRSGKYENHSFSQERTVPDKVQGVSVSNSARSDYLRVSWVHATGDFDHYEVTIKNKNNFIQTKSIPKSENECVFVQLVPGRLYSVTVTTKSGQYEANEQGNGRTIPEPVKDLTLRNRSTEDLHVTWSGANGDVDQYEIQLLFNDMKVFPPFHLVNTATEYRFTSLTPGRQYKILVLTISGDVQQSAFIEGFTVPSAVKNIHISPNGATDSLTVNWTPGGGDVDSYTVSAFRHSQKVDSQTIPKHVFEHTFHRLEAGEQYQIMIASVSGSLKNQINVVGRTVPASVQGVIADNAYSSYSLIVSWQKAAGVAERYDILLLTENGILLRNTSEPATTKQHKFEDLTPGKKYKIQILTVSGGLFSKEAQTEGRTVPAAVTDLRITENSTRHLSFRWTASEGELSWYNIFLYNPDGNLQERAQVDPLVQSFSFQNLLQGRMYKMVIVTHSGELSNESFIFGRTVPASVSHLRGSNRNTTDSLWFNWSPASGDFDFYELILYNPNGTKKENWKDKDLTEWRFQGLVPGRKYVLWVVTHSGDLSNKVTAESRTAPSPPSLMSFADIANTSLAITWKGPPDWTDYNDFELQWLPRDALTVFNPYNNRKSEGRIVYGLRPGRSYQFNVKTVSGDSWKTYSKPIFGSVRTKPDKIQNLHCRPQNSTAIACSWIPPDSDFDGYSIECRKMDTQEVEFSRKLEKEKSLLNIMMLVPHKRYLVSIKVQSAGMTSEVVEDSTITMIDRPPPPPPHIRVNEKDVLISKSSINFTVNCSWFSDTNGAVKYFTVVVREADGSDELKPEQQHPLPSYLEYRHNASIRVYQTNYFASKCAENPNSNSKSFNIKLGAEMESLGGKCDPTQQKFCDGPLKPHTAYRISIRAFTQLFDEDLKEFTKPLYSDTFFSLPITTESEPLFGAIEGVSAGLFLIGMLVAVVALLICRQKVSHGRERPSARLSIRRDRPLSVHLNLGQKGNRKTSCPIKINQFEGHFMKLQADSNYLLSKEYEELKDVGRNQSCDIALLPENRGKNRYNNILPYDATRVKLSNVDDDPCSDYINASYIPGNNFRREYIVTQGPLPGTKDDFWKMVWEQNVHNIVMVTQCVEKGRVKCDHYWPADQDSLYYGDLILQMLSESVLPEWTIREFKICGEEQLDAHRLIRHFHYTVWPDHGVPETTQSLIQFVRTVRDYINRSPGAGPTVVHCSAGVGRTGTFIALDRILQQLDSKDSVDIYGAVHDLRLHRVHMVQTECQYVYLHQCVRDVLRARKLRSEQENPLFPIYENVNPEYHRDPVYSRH

SMILES	outcome
Cc1ccc(N)cc1O	inactive
O=C(O)c1cccc(Oc2ccccc2)c1	inactive
CC(C)c1cccc(C(C)C)c1N1C(=O)c2ccc(O)cc2C1=O	inactive
CN(C)c1ccc(N=NS(=O)(=O)O)cc1	inactive

Molecular target: human Protein Tyrosine Phosphatase Receptor Type F (PTPRF), PTPRF (gene 5792) (UniProt P10586)
Test: NVS_ENZ_hPTPRF: NovaScreen (NVS) Enzymatic Assay for human Protein Tyrosine Phosphatase Receptor Type F (PTPRF) (AID 2283213)
How it was run: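 Cell-free fluorescence enzyme assay with recombinant protein and substrate; product separated by electrophoretic mobility shift. Read 1 h after dosing, single 25 uM duplicate screen, then concentration-response up to 50 uM; loss of signal vs DMSO.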

SMILES	outcome
Cc1ccc(N)cc1O	inactive
O=C(O)c1cc(N=Nc2ccc(S(=O)(=O)Nc3ccccn3)cc2)ccc1O	inactive
O=C(O)c1cccc(Oc2ccccc2)c1	inactive
CN(C)c1ccc(N=NS(=O)(=O)O)cc1	inactive

Molecular target: human Rho Associated Coiled-coil Containing Protein Kinase 1 (ROCK1), ROCK1 (gene 6093) (UniProt Q13464)
Test: NVS_ENZ_hROCK1: NovaScreen (NVS) Enzymatic Assay for human Rho Associated Coiled-coil Containing Protein Kinase 1 (ROCK1) (AID 2283214)
How it was run: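 Compounds first run in duplicate at 25 uM against recombinant human ROCK1, then followed in concentration series. Kinase activity was read 1 h post-dosing by fluorescence with mobility-shift separation, as signal loss relative to DMSO.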

SMILES	outcome	AC50
O=C(O)CCN(C1(C(=O)NO)CCCC1)S(=O)(=O)c1ccc(Oc2ccc(F)cc2)cc1	inactive	
COCCOCCOCCOC	inactive	
COC(=O)c1c(Cl)c(Cl)c(C(=O)OC)c(Cl)c1Cl	inactive	
COc1ccc2sc(C(=O)Nc3nnn[nH]3)c(OC(C)C)c2c1		7.67 µM (active)

Molecular target: human Protein Tyrosine Phosphatase Receptor Type M (PTPRM), PTPRM (gene 5797) (UniProt P28827)
Test: NVS_ENZ_hPTPRM: NovaScreen (NVS) Enzymatic Assay for human Protein Tyrosine Phosphatase Receptor Type M (PTPRM) (AID 2283215)
How it was run: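 Read-out is fluorescence after electrophoretic separation of substrate and product, taken 1.33 h post-dosing with recombinant enzyme. Compounds screened at 25 uM in duplicate, then concentration series for actives; activity as signal loss relative to DMSO.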

human Protein Tyrosine Phosphatase Receptor Type M (PTPRM), PTPRM (gene 5797), sequence (P28827 whole entry, looked up): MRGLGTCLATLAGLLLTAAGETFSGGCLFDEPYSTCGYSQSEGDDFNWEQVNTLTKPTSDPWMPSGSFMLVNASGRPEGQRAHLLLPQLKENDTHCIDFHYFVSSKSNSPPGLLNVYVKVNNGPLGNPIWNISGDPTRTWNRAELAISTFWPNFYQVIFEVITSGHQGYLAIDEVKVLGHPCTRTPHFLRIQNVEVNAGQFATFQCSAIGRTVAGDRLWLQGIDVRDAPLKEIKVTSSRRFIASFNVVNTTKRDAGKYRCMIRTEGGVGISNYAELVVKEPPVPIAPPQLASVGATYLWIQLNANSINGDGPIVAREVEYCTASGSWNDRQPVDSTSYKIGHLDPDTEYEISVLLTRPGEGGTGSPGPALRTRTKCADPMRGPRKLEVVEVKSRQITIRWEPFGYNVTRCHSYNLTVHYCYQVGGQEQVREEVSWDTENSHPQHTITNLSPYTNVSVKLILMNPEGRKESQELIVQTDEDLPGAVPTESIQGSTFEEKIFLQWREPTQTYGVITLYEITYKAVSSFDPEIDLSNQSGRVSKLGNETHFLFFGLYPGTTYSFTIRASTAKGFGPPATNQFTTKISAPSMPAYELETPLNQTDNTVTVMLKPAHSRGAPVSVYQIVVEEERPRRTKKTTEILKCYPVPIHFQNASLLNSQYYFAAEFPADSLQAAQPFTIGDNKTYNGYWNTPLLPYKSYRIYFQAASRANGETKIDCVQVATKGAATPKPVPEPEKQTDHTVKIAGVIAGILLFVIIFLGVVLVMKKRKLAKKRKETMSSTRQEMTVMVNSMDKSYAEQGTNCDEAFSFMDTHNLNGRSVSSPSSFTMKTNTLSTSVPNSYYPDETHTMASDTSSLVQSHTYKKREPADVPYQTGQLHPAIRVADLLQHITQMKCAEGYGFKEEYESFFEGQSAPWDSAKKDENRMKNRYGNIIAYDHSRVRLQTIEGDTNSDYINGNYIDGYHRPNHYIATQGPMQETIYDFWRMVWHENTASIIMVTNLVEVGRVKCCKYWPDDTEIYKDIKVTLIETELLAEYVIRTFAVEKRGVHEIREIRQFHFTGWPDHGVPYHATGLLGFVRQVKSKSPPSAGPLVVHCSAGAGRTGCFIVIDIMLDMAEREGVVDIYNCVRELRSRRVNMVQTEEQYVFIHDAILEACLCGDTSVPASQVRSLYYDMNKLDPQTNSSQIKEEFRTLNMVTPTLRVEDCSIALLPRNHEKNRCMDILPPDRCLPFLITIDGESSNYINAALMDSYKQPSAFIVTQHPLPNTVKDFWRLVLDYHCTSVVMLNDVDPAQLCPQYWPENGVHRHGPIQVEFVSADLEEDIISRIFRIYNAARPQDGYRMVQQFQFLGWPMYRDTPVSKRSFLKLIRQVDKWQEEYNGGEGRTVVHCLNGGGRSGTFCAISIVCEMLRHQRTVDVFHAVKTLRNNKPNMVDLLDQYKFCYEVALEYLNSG

SMILES	outcome	AC50
O=P(OC(CCl)CCl)(OC(CCl)CCl)OC(CCl)CCl	inactive	
O=C(O)c1cc(N=Nc2ccc(S(=O)(=O)Nc3ccccn3)cc2)ccc1O	inactive	
O=C(O)c1cccc(Oc2ccccc2)c1	inactive	
Nc1ccc(Nc2ccccc2)cc1		15.8 µM (active)
CN(C)c1ccc(N=NS(=O)(=O)O)cc1	inactive	

Molecular target: human Sirtuin 2 (SIRT2), SIRT2 (gene 22933) (UniProt Q8IXJ6)
Test: NVS_ENZ_hSIRT2: NovaScreen (NVS) Enzymatic Assay for human Sirtuin 2 (SIRT2) (AID 2283217)
How it was run: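 Single-point duplicate screen at 25 uM, then concentration-response (max 50 uM) for chemicals passing threshold. Enzyme activity of recombinant human SIRT2 measured after 1 hr by fluorescence with mobility-shift separation of product; DMSO baseline.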

human Sirtuin 2 (SIRT2), SIRT2 (gene 22933), sequence (Q8IXJ6 whole entry, looked up): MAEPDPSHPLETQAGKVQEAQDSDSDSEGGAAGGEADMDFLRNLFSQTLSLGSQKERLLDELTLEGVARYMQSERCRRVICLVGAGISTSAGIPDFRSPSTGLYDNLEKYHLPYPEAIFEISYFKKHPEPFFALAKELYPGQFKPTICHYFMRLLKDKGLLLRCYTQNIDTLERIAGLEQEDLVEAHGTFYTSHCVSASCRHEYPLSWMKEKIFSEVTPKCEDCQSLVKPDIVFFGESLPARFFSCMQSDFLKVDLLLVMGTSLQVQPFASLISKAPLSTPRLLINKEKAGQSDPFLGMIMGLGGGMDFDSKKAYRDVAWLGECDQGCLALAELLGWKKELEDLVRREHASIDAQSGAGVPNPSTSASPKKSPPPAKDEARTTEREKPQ

SMILES	outcome	AC50
CC(=O)OCCC(C)C	inactive	
Cc1ccc(N)cc1O	inactive	
CNS(=O)(=O)c1cc(C(=O)N2CCC(CCN3C4CCC3CC(n3c(C)nc5ccccc53)C4)(c3cccc(F)c3)CC2)c(Cl)cc1F (stereo not drawn)	inactive	
CC[C@H](C)C(=O)O[C@H]1C[C@@H](C)C=C2C=C[C@H](C)[C@H](CC[C@@H]3C[C@@H](O)CC(=O)O3)[C@H]21	inactive	
COc1cccc(-c2ccc(/C=C\CN3CCCCCC3)cc2Cl)c1		16.6 µM (active)
Cc1c(-c2cccnc2)c2ccccc2n1CCCCC(=O)O	inactive	

Molecular target: human Sirtuin 1 (SIRT1), SIRT1 (gene 23411) (UniProt Q96EB6)
Test: NVS_ENZ_hSIRT1: NovaScreen (NVS) Enzymatic Assay for human Sirtuin 1 (SIRT1) (AID 2283219)
How it was run: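 Cell-free recombinant SIRT1 with a fluorescent substrate; substrate and product separated by electrophoretic mobility shift and read by fluorescence intensity, 1 h after dosing. Primary screen at 25 uM in duplicate; hits re-run in concentration-response up to 50 uM, relative to DMSO.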

human Sirtuin 1 (SIRT1), SIRT1 (gene 23411), sequence (Q96EB6 whole entry, looked up): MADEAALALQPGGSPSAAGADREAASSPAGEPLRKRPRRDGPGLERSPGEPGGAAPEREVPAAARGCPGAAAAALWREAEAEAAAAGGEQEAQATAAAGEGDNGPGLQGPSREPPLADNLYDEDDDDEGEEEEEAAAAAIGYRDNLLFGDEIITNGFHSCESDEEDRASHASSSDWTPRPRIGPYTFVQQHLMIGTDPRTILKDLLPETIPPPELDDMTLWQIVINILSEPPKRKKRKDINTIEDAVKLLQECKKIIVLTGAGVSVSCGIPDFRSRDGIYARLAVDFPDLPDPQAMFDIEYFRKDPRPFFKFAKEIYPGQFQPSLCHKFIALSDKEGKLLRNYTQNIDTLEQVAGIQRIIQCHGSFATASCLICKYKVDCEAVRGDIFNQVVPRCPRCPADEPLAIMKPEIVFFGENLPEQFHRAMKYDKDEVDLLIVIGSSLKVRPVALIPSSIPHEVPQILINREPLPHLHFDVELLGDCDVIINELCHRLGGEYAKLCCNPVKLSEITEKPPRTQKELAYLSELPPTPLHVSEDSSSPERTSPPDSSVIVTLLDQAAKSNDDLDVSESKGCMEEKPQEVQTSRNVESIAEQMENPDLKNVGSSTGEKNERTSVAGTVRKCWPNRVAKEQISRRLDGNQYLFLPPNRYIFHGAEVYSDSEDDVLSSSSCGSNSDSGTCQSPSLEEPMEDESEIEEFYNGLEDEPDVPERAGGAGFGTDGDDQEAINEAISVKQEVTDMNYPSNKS

SMILES	outcome
Nc1cccc(N)c1	inactive
Cc1ccc(N)cc1O	inactive
O=C(O)c1cccc(Oc2ccccc2)c1	inactive
Oc1ccc2c(c1)-c1ccccc1C2	inactive
CNCc1ccc(NC(=O)c2c[nH]c3c2C(=O)CCC3)cc1	inactive

Molecular target: human Sirtuin 3 (SIRT3), SIRT3 (gene 23410) (UniProt Q9NTG7)
Test: NVS_ENZ_hSIRT3: NovaScreen (NVS) Enzymatic Assay for human Sirtuin 3 (SIRT3) (AID 2283222)
How it was run: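 Cell-free enzyme assay with recombinant protein and fluorescent substrate, product separated by electrophoretic mobility shift; read 1 hour after dosing. Screened in duplicate at 25 uM, then singleton concentration-response up to 50 uM; loss of signal versus DMSO.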

human Sirtuin 3 (SIRT3), SIRT3 (gene 23410), sequence (Q9NTG7 whole entry, looked up): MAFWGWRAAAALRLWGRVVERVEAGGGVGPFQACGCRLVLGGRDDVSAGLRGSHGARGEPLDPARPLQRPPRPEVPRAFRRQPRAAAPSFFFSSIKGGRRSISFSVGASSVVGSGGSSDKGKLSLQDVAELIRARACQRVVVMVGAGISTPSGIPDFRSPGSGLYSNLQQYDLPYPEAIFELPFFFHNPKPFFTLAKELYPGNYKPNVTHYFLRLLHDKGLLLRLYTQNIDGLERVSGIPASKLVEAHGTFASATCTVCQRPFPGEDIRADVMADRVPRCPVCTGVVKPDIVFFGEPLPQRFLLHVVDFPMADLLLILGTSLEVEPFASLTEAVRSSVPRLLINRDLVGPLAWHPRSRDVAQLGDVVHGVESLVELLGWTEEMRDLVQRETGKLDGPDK

SMILES	outcome	AC50
CC1(C)C(=O)N(Br)C(=O)N1Br	inactive	
CC[C@H](C)C(=O)O[C@H]1C[C@@H](C)C=C2C=C[C@H](C)[C@H](CC[C@@H]3C[C@@H](O)CC(=O)O3)[C@H]21	inactive	
COc1cccc(-c2ccc(/C=C\CN3CCCCCC3)cc2Cl)c1		3.06 µM (active)
Cc1[nH]cnc1C[C@H]1CCc2c(C)c3ccccc3n2C1=O	inactive	

Reference: PubChem BioAssay (EPA / NIEHS)
